High-throughput results as filed in PubChem BioAssay.
HTR5A ag: HTR5A agonism, opioid heterodimer counter-screen; activation, % at 9.3 µM; AID 504692; HTR5A agonist assay, luminescence, cell-based; P47898; 340,000 tested, 0.61% active; in the data active = activation mostly above about 9.5%, no sharp cut-off; inactive = mostly below about 7.6%
MOR-DOR ag: OPRM1-OPRD1 heterodimerization agonism; P35372+P41143; AID 504326; cells, luminescence; activation, % at 9.3 µM; 340,000 tested, 0.3% active; in the data active = activation above about 18%
HTR5A inv ag: inverse agonist of human HTR5A in OPRM1-OPRD1 counter-screen; 340,000 tested, 0.083% active; inhibition, % at 9.3 µM; HTR5A cell line, luminescence, inverse agonism; in the data active = inhibition mostly above about 23%, no sharp cut-off; inactive = mostly below about 18%
MOR-DOR inv ag-1: inverse agonists of human mu-delta opioid receptor heterodimerization; 340,000 tested, 0.21% active; cell-based MOR-DOR heterodimer luminescence, inverse agonism; inhibition, % at 9.3 µM; AID 504357; P35372+P41143; in the data active = inhibition above about 22%, passing the limit was not always enough
MOR-DOR inv ag-2: opioid heterodimer inverse agonism, HTR5A counter-screen. shares compounds with HTR5A inv ag. U2OS counter-screen cells, complementation luminescence. inhibition, % at 9.3 µM. 190 tested, under 10 active. AID 504912
HTR5A inv confrm: HTR5A (human) inverse agonism, confirmation; shares compounds with HTR5A inv ag; HTR5A-expressing cells, luminescence; inhibition, % at 9.3 µM; 190 tested, under 10 active; AID 504916
Large screens that a line does not name were inactive (follow-up assays come after a bar, where shown). In the library only some 1.1% were active in any assay of this set; here they are far more common. Unless noted, the rule behind the calls is not given here.

O=C1C2C3C=CC(CC3)C2C(=O)N1c1ccc(Cl)cc1Cl (stereo not given)	none
CC(Sc1ncccn1)C(=O)NC1CCCC1 (stereo not given)	HTR5A inv ag 36.6 | MOR-DOR inv ag-2 inactive | HTR5A inv confrm inactive
CCN(CC)C(CNC(=O)CSc1nnnn1-c1ccc(C)c(C)c1)c1ccco1 (stereo not given)	none
CC1=NN(c2ccc(C)cc2)C(=O)/C1=C\C=C\c1ccccc1	none
CCOc1cc(/C=C2/SC(=S)N(CC3CCCO3)C2=O)ccc1O (stereo not given)	HTR5A inv ag 30.6 | MOR-DOR inv ag-2 inactive | HTR5A inv confrm inactive
Cc1cc(C(=O)COC(=O)c2nn(C)c(=O)c3ccccc23)c(C)n1C	none
COc1cc(/C=C2/SC(=S)N(Cc3ccccc3)C2=O)ccc1O	HTR5A inv ag 30.5 | MOR-DOR inv ag-2 inactive | HTR5A inv confrm inactive
CN(C)c1ccc(/C=C/c2ccc3ccccc3[n+]2C)cc1	HTR5A inv ag 29.4 | MOR-DOR inv ag-2 inactive | HTR5A inv confrm inactive
CCn1nc(C(=O)OCC(=O)c2c[nH]c3ccccc23)c2ccccc2c1=O	none
Cc1nonc1CN(C)C(=O)c1cc(COc2ccc(F)cc2Cl)on1	HTR5A inv ag 41.2 | MOR-DOR inv ag-2 inactive | HTR5A inv confrm inactive
O=C1/C(=C\c2ccc(O)c(O)c2)SC(=S)N1Cc1ccccc1	HTR5A inv ag 29.5 | MOR-DOR inv ag-2 inactive | HTR5A inv confrm inactive
Cc1cccc(NC2=C/C(=N/S(=O)(=O)c3cccs3)c3ccccc3C2=O)c1	none
NNc1nc(Nc2ccccc2)nc(N2CCCCC2)n1	HTR5A inv ag 34.5 | MOR-DOR inv ag-2 inactive | HTR5A inv confrm inactive
COc1cccc(/C=N/Nc2nc(Nc3ccccc3)nc(-n3nc(C)cc3C)n2)c1O	HTR5A inv ag 40.0 | MOR-DOR inv ag-2 inactive | HTR5A inv confrm inactive
CC(Sc1ccc2ccccc2c1)C(=O)NC(N)=O (stereo not given)	none
CC1CCc2cc(F)ccc2N1C(=O)CSc1nnc2c(n1)[nH]c1ccccc12 (stereo not given)	none
COc1cc(/C=C2/SC(=S)N(c3c(C)n(C)n(-c4ccccc4)c3=O)C2=O)ccc1O	HTR5A inv ag 27.6 | MOR-DOR inv ag-2 inactive | HTR5A inv confrm inactive
COc1ccc(CNc2ncnc3sccc23)cc1	HTR5A inv ag 24.9 | MOR-DOR inv ag-2 inactive | HTR5A inv confrm inactive
CCOCCCNC(=O)c1cc2c(s1)-c1ccccc1SC2	none
CNC(=S)N1N=C(c2ccc(C)cc2)CC1c1ccc(Cl)cc1 (stereo not given)	none
O=C(NCc1ccc(F)cc1)C(c1ccco1)N(C(=O)c1csnn1)C1CC1 (stereo not given)	none
COc1ccc(-n2c(Cc3cccn3C)nnc2SCC(=O)NC2CCCCC2)cc1	HTR5A inv ag 32.6 | MOR-DOR inv ag-2 inactive | HTR5A inv confrm inactive
COc1ccc(S(=O)(=O)Nc2cccc3c2O[C@H](CN(C)S(=O)(=O)c2ccc(F)cc2)[C@H](C)CN([C@H](C)CO)C3=O)cc1	HTR5A inv ag 39.0 | MOR-DOR inv ag-2 inactive | HTR5A inv confrm inactive
Cc1onc(-c2ccccc2)c1C(=O)Nc1nnc(N2CCCCCC2)s1	HTR5A inv ag 24.8 | MOR-DOR inv ag-2 inactive | HTR5A inv confrm inactive
O=C(CSc1nnc(-c2ccc(Cl)cc2)n1-c1ccc(Cl)cc1)N/N=C/c1ccco1	none
COCCNC(=O)CSc1c2c(nc3ccc(Cl)cc13)CCCC2	HTR5A inv ag 42.8 | MOR-DOR inv ag-2 inactive | HTR5A inv confrm inactive
C[C@H](CO)N1C[C@H](C)[C@@H](CN(C)S(=O)(=O)c2cn(C)cn2)Oc2c(NC(=O)Nc3ccc4c(c3)OCO4)cccc2C1=O	none
Cc1ccc(CCNC(=O)C2CCN(S(=O)(=O)c3cccc4nsnc34)CC2)cc1	HTR5A inv ag 47.1 | MOR-DOR inv ag-2 inactive | HTR5A inv confrm inactive
O=C1c2ccccc2-c2nnc(-c3ccc(O)cc3)cc21	none
O=C(Nc1ncccn1)c1cc(-c2cccc(Br)c2)nc2ccccc12	none
Cc1cc(NC(=O)COC(=O)c2oc3c(ccc4ccccc43)c2C)no1	none
COc1cc(/C=C2\SC(=S)N(NC(=O)c3ccccc3OC)C2=O)ccc1O	HTR5A inv ag 32.8 | MOR-DOR inv ag-2 inactive | HTR5A inv confrm inactive
CCC(=O)N1CCc2cc(S(=O)(=O)N3CCCC3)ccc21	none
CC(=O)N1C2CCCCC2S[C@H]2CCCCC21 (stereo not given in full)	HTR5A inv ag 33.7 | MOR-DOR inv ag-2 inactive | HTR5A inv confrm inactive
COc1ccc(N2C(=NC(=O)C3CC3)SC3CS(=O)(=O)CC32)cc1Cl (stereo not given)	none
